Test results as given in PubChem BioAssay (EPA / NIEHS).
Results filed as inconclusive are left out. Activity calls are given as the source filed them. The calls were made as follows, unless noted: active = hit-call score of the fitted dose curve at least 0.9, where 1 is the maximum; inconclusive = response in the unintended direction; inactive = score below 0.9.

System: not listed separately
Assay: CCTE_Deisenroth_5AR_NBTE_acceptor: CCTE's 5alpha-reductase NanoBRET Target Engagement Assay - Autofluorescence Screen, Deisenroth Lab (AID 2284321; active = hit-call score of the fitted dose curve at least 0.9, where 1 is the maximum; inactive = score below 0.9;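 also: compound fluorescence in the acceptor channel under 460 nm excitation flags autofluorescence artifacts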)
Conditions: actives raise or lower the signal
Outline: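 Acceptor-channel fluorescence flags artifacts, with excitation fixed at 460 nm. Nominal 100 uM chemical samples were read in triplicate runs, and signal changes were fitted in both directions relative to DMSO.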

| SMILES | outcome | AC50 |
| --- | --- | --- |
| Clc1ccc(C(c2ccccc2Cl)C(Cl)(Cl)Cl)cc1 (configuration not stated) | inactive | – |
| ClC(Cl)=C(c1ccc(Cl)cc1)c1ccc(Cl)cc1 | inactive | – |
| CC(C)(c1ccccc1)c1ccc(O)cc1 | inactive | – |
| Cc1cc(-c2ccc(N)c(C)c2)ccc1N | inactive | – |
| CCCCCCCCCC[N+](C)(C)CCCCCCCCCC | – | 4.7 µM (active) |
| CCC(C)c1cc([N+](=O)[O-])cc([N+](=O)[O-])c1O (configuration not stated) | – | 9.91 µM (active) |

System: SRD5A2 (gene 6716)
Assay: CCTE_Deisenroth_5AR_NBTE_ratio: CCTE's 5alpha-reductase NanoBRET Target Engagement Assay - Ratio, Deisenroth Lab (AID 2284322; active = hit-call score of the fitted dose curve at least 0.9, where 1 is the maximum; inactive = score below 0.9)
Conditions: actives raise or lower the signal
Outline: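 Reverse-transfect HEK293T with pNLF1-C-SRD5A2, express 20 h. Pre-incubate cells with chemical 3 h (8-point series, 10 nM - 29.9 uM, duplicate). Add testosterone tracer, 2 h more. Add substrate/inhibitor, read donor and acceptor emission.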

| SMILES | AC50 | outcome |
| --- | --- | --- |
| Clc1ccc(C(c2ccccc2Cl)C(Cl)(Cl)Cl)cc1 (configuration not stated) | 50 µM (active) | – |
| ClC(Cl)=C(c1ccc(Cl)cc1)c1ccc(Cl)cc1 | – | inactive |
| CC(C)(c1ccccc1)c1ccc(O)cc1 | – | inactive |
| Cc1cc(-c2ccc(N)c(C)c2)ccc1N | 50 µM (active) | – |
| CCCCCCCCCC[N+](C)(C)CCCCCCCCCC | 10.3 µM (active) | – |
| CCC(C)c1cc([N+](=O)[O-])cc([N+](=O)[O-])c1O (configuration not stated) | 53.3 µM (active) | – |

System: not listed separately
Assay: TAMU_PeakParms_SingleDonor1434_Asystole: Texas A&M University (TAMU) 1.5-hr Human Induced Pluripotent Stem Cell (iPSC)-derived Cardiomyocytes Calcium (Ca+2) Flux Assay for Cardiotoxicity: Asystole (quiescence of beating) (AID 2284328)
Conditions: not given
Outline: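 Donor 1434 iPSC-cardiomyocytes exposed 90 min at 37C, 5% CO2, to 0.2, 1, 10 and 100 uM in 0.5% DMSO. Ca2+ dye fluorescence gave average peak frequency; POD is EC95, a 95% beat-rate drop versus controls.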

| SMILES | outcome |
| --- | --- |
| ClC1=C(Cl)[C@]2(Cl)[C@@H]3[C@@H]4C[C@@H]([C@H]5O[C@@H]45)[C@@H]3[C@@]1(Cl)C2(Cl)Cl | inactive |
| C=CC(N)=O | inactive |
| c1cc2ccc3cccc4ccc(c1)c2c34 | inactive |

System: not listed separately
Assay: IUF_NPC1_cytotoxicity_72hr: Cytotoxicity Assessment at 72 hours in the Leibniz Research Institute for Environmental Medicine (IUF) Neural Progenitor Cell Proliferation Assay (NPC1) (AID 2284332);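 also: rising LDH signal means more cytotoxicity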
Conditions: not given
Outline: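 hNPC spheres (fetal brain, gestational week 16-19) grown under proliferative EGF/FGF conditions, pH 7.2-7.6, were treated continuously for 72 h. Cytotoxicity came from LDH-coupled resazurin fluorescence in each well's supernatant.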

| SMILES | outcome |
| --- | --- |
| O=S(=O)(O)C(F)(F)C(F)(F)C(F)(F)C(F)(F)C(F)(F)C(F)(F)F | inactive |
| C=CC(N)=O | inactive |
| CO/C=C(/C(=O)OC)c1ccccc1COc1cccc(C(F)(F)F)n1 | inactive |
| O=S(=O)(O)C(F)(F)C(F)(F)C(F)(F)C(F)(F)F | inactive |
| CCOP(=S)(OCC)SCSC(C)(C)C | inactive |

System: not listed separately
Assay: CCTE_Mundy_HCI_iCellGluta_NOG_NeuronCount: CCTE's Neurite Outgrowth Assay in iCellGluta cells for Neuron Count, Mundy Lab (AID 2284340);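 also: cells fixed about 48 h after compound addition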
Conditions: not given
Procedure: CCTE_Mundy_HCI_iCellGluta_NOG is a multiplexed, cell-based-readout assay that uses iCell GlutaNeurons from FUJIFILM Cellular Dynamics, Inc. (FCDI), human glutamatergic enriched neurons derived from induced pluripotent stem (iPS) cells, with measurements taken at 50.33 hours after chemical dosing in a microplate: 96-well plate.CCTE_Mundy_HCI_iCellGluta_NOG_NeuronCount is one of four components of the CCTE_Mundy_HCI_iCellGluta_NOG assay. It measures cell viability related to number of neurons using High Content Imaging of fluorescently labelled markers.Data from the assay component CCTE_Mundy_HCI_iCellGluta_NOG_NeuronCount was analyzed at the endpoint CCTE_Mundy_HCI_iCellGluta_NOG_NeuronCount in the positive analysis fitting direction relative to DMSO as the negative control and baseline of activity. Using a type of viability reporter, loss-of-signal activity can be used to understand developmental effects.
Exposure starts 2 hours post-plating by adding 10 ul of the working solution to 90 ul of media in the wells for a 1/10 dilution. Forty-eight hours after chemical treatment cells are fixed by direct addition of 100 ul of warm (37C) Dulbecco's phosphate buffered saline (DPBS) fixative solution containing 8% paraformaldehyde, 8% sucrose, and 0.1% of 3 mg/ml Hoechst 33342 into each well. Primary antibodies are prepared by dilution in Immunocytochemical Staining Buffer (ISB), 10X Dulbecco's PBS, 0.1% Saponin, 5% Bovine Serum Albumin, 0.5% NaN3 (Sodium Azide) and betaIII-tubulin (rabbit anti-betaIII-tubulin, 1:800) followed by Alexa Fluor-488 secondary (1:500) to label neuronal cell bodies and neurites. A Cellomics ArrayScan VTi HCS Reader is used for automated image acquisition and analysis of neurite outgrowth.

| SMILES | outcome | AC50 |
| --- | --- | --- |
| NS(=O)(=O)C(F)(F)C(F)(F)C(F)(F)C(F)(F)C(F)(F)C(F)(F)C(F)(F)C(F)(F)F | inactive | – |
| O=C(O)C(F)(F)C(F)(F)C(F)(F)C(F)(F)C(F)(F)C(F)(F)C(F)(F)C(F)(F)C(F)(F)F | inactive | – |
| O=S(=O)(O)C(F)(F)C(F)(F)C(F)(F)C(F)(F)C(F)(F)C(F)(F)F | inactive | – |
| CO/C=C(/C(=O)OC)c1ccccc1COc1cccc(C(F)(F)F)n1 | – | 35.8 µM (active) |
| COc1ccc(O)c(C(C)(C)C)c1 | inactive | – |
| O=S(=O)(O)C(F)(F)C(F)(F)C(F)(F)C(F)(F)F | inactive | – |
| CCOP(=S)(OCC)SCSC(C)(C)C | inactive | – |
